Source: PubChem (several laboratories)
The list is not random: actives were taken first. Their share in the collection is about 2.1%.
ABCB6 inh 2: blocks the human ABCB6 transporter | Q9NP58 | K562-ABCB6 porphyrin accumulation, flow cytometry, 1 h; active compounds read low | fluorescence ratio to DMSO, % at 10 µM | 360,000 tested, 0.19% active | AID 602162;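 active means fluorescence ratio to DMSO below 75%, the collection mean minus 3 SD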;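 further: signal is porphyrin accumulated inside mitochondria; 100% equals median channel fluorescence of DMSO control wells; lower ratio means ABCB6 inhibition with less porphyrin fluorescence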
Target sequence (Q9NP58 whole entry, looked up): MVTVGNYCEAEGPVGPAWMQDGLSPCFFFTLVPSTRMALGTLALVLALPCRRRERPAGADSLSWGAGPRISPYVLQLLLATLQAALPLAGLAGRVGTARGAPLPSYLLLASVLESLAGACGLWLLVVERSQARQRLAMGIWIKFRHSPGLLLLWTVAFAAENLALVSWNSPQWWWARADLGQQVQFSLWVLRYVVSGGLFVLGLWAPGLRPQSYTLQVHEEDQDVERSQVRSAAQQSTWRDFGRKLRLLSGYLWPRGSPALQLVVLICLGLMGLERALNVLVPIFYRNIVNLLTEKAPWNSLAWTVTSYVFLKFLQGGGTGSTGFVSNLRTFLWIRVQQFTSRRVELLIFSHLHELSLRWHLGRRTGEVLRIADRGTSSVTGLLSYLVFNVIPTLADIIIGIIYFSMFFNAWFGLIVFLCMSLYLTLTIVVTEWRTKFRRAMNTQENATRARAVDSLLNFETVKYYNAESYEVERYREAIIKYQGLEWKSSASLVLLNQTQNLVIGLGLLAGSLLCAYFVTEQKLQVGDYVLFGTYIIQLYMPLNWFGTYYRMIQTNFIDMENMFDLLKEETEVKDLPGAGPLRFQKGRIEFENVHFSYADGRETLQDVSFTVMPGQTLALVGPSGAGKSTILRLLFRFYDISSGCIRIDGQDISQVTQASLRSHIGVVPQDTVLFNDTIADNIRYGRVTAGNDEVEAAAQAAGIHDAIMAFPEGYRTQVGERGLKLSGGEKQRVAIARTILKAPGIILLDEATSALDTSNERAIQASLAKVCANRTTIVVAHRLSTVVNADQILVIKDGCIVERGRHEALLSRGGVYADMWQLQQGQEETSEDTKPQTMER
MsrA inhibitor: inhibitors of bovine MsrA; inhibition, % at 15.5 µM; purified bovine MsrA, absorbance read-out; 360,000 tested, 0.75% active; AID 651718; in the data active means inhibition above about 4.5%;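 further: 0% = vehicle wells with enzyme and 100% = reference inhibitor wells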
bovine MsrA act: activators of bovine methionine sulfoxide reductase A | purified bovine MsrA, absorbance read-out | activation, % at 10.6 µM | 360,000 tested, 0.3% active | AID 602163; in the data active means activation above about 7.5%;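 further: 0% = vehicle and 100% = reference activator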
SMARCA2 act: activators of SMARCA2 function. MG213 cells, MMTV-luciferase reporter, dexamethasone, overnight. activation, % at 9.1 µM. 370,000 tested, 1% active; in the data active means activation above about 7.8%;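 further: 0% = vehicle wells and 100% = reference activator wells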
MsrA activ conf: bovine methionine sulfoxide reductase A activation confirmed; purified bovine MsrA, absorbance read-out; activation, % at 10.6 µM; AID 602270; 1,000 tested, 12% active; shares compounds with bovine MsrA act; in the data active means activation above about 4%;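 further: enzyme coupled to thioredoxin and thioredoxin reductase with NADPH; 0% = vehicle wells and 100% = reference activator wells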
* marks the source's active call; other numbers are inactive results.

`CCNC(=O)N(C)c1nncnc1C(=O)NC` gave ABCB6 inh 2 99, MsrA inhibitor -1, bovine MsrA act 21*, SMARCA2 act -2 and MsrA activ conf -2.
Cc1nnc(N/N=C/c2ccccc2O)n1N was read as ABCB6 inh 2 97, MsrA inhibitor 0, bovine MsrA act 8.8*, SMARCA2 act -13 and MsrA activ conf -1.
CCOC(=O)CNC(=O)c1ccccc1Br was read as ABCB6 inh 2 109, MsrA inhibitor 0, bovine MsrA act 21*, SMARCA2 act 2 and MsrA activ conf -1.
Screening COc1ccc(S(=O)(=O)N2CCN(C(=S)NC3CCCCC3)CC2)cc1 returned ABCB6 inh 2 104, MsrA inhibitor 0, bovine MsrA act 8.0*, SMARCA2 act 0 and MsrA activ conf -3.
CCc1n[nH]c(=S)n1/N=C/c1ccc(-c2ccc(Br)cc2)o1 was read as ABCB6 inh 2 96, MsrA inhibitor 1, bovine MsrA act -10 and SMARCA2 act 2.
`Cc1cc(C)n(-c2cc(N3CCN(C(=O)c4ccc(C(C)(C)C)cc4)CC3)ccc2[N+](=O)[O-])n1` gave ABCB6 inh 2 95, MsrA inhibitor 4, bovine MsrA act 0 and SMARCA2 act -3.
For O=C(Nc1ccccc1)C1(c2ccccc2)CC1(Cl)Cl (centres undefined) the results were ABCB6 inh 2 97, MsrA inhibitor 1, bovine MsrA act 4 and SMARCA2 act -4.
Screening O=C(N/N=C\c1ccccn1)c1cccc(C(=O)N/N=C\c2ccccn2)n1 returned ABCB6 inh 2 98, MsrA inhibitor 3, bovine MsrA act -5 and SMARCA2 act -3.
For O=C(O)c1ccccc1N=Cc1c(O)n(-c2nccs2)c(=O)c2ccccc12 the results were ABCB6 inh 2 95, MsrA inhibitor 2, bovine MsrA act -5 and SMARCA2 act -5.
`O=C(O)c1cc(Cl)n[nH]c1=O` gave ABCB6 inh 2 99, MsrA inhibitor 1, bovine MsrA act -9 and SMARCA2 act -2.
For CO/N=C/c1ccc(N2CCCC2)c([N+](=O)[O-])c1 the results were ABCB6 inh 2 98, MsrA inhibitor 3, bovine MsrA act 17*, SMARCA2 act -2 and MsrA activ conf 5.8*.
Cc1c(NC(=S)N/N=C/c2ccc([N+](=O)[O-])cc2O)c(=O)n(-c2ccccc2)n1C was read as ABCB6 inh 2 88, MsrA inhibitor 3, bovine MsrA act -8 and SMARCA2 act -3.
Screening CC(C=NNC(=O)C(=O)NN=CC(C)=Cc1ccccc1)=Cc1ccccc1 returned ABCB6 inh 2 93 and bovine MsrA act -5.
For N#Cc1ccc(Oc2cccc3cccnc23)c([N+](=O)[O-])c1 the results were ABCB6 inh 2 97, MsrA inhibitor 0, bovine MsrA act -9 and SMARCA2 act 1.
For CCOC(=O)c1c2c(n(-c3ccc(OC)cc3)c1C)C(=O)C(=O)c1ccccc1-2 the results were ABCB6 inh 2 98, bovine MsrA act 7.7* and MsrA activ conf 6.2*.
`Cc1ccc(-n2c(C)nn(CCOc3ccccc3)c2=O)cc1` gave ABCB6 inh 2 93, MsrA inhibitor 1, bovine MsrA act -5 and SMARCA2 act 5.
Screening CC(=O)c1cccc(NC(=O)c2ccc(-n3cncn3)c3ccoc23)c1 returned ABCB6 inh 2 88, MsrA inhibitor 0, bovine MsrA act -7 and SMARCA2 act -2.
COC(=O)[C@H](NC(=O)c1cc(-c2ccccc2)nc2ccccc12)c1ccccc1 was read as ABCB6 inh 2 101, MsrA inhibitor 1, bovine MsrA act 9.4*, SMARCA2 act -4 and MsrA activ conf 0.
Screening COC(=O)[C@]12C[C@H](CC(=O)NCCCN3CCCC3=O)C(=O)N(CCC3=CCCCC3)C1=C[C@H](C(C)C)O[C@@H]2C1CC1 returned SMARCA2 act -3.
`CC(C)C[C@H]1COc2cc(N3CC[C@@H](O)C3)ccc2S(=O)(=O)N1` gave ABCB6 inh 2 103, MsrA inhibitor 0, bovine MsrA act 9.9*, SMARCA2 act -4 and MsrA activ conf 0.
C/C(CC(=O)Nc1ccc(Cl)cc1Cl)=N\NC(=O)c1ccco1 was read as ABCB6 inh 2 101, MsrA inhibitor 0, bovine MsrA act 8.4*, SMARCA2 act 5 and MsrA activ conf 0.
Screening Cc1cccc(NC(=O)C2(C)CC3c4ccccc4C2c2ccccc23)c1 (centres undefined) returned ABCB6 inh 2 99, MsrA inhibitor 0, bovine MsrA act 8.9*, SMARCA2 act -2 and MsrA activ conf 0.
COc1ccc(-c2cc(=O)c3ccccc3n2C)cc1 was read as ABCB6 inh 2 92, MsrA inhibitor 4, bovine MsrA act -3 and SMARCA2 act -1.
Screening CCOc1ccc(-n2ccnc2)nn1 returned ABCB6 inh 2 100, MsrA inhibitor 0, bovine MsrA act 8.1*, SMARCA2 act 0 and MsrA activ conf -3.
For CC(=O)Nc1cccc(OCCCNC(=O)c2ccc(F)cc2)c1 the results were ABCB6 inh 2 103, MsrA inhibitor 1, bovine MsrA act 9.0*, SMARCA2 act -3 and MsrA activ conf 0.
Screening COc1ccc(Cl)cc1C(=O)CSc1nc(N)cc(N)n1 returned ABCB6 inh 2 95, MsrA inhibitor 0, bovine MsrA act 8.0*, SMARCA2 act 7 and MsrA activ conf -1.
For CC(=O)Nc1ccc(S(=O)(=O)N2c3ccccc3NC(=O)CC2C)c(Cl)c1 (centres undefined) the results were ABCB6 inh 2 92, MsrA inhibitor 0, bovine MsrA act 12*, SMARCA2 act 0 and MsrA activ conf 1.
`Nc1ccccc1SSc1ccccc1N` gave ABCB6 inh 2 102, MsrA inhibitor 0, bovine MsrA act 11*, SMARCA2 act 4 and MsrA activ conf 4.
For O=S1(=O)CCSC[C@@H](CN2CCOCC2)N1 the results were MsrA inhibitor 2 and SMARCA2 act -3.
`Cc1nnc(N/N=C\c2ccc(-c3ccccc3[N+](=O)[O-])o2)n1N` gave ABCB6 inh 2 98, MsrA inhibitor 2, bovine MsrA act 17*, SMARCA2 act -2 and MsrA activ conf -6.
Cc1ccc(N/C=C(\C2OC(=O)c3ccccc32)[N+](=O)[O-])c(C)c1 (centres undefined) was read as ABCB6 inh 2 104, MsrA inhibitor 1, bovine MsrA act -7 and SMARCA2 act 7.
`COc1ccc(CN(CC#Cc2ccccc2)Cc2ccccc2)c(OC)c1` gave SMARCA2 act -4.
`Cc1ccc(Nc2n[nH]c(=S)s2)c(C)c1` gave ABCB6 inh 2 96, MsrA inhibitor 1, bovine MsrA act 10*, SMARCA2 act -1 and MsrA activ conf 1.
CCc1nn(CC(=O)NCCCN2CCOCC2)c(=O)c2cc3cc(F)ccc3n12 was read as ABCB6 inh 2 94, MsrA inhibitor 1, bovine MsrA act 7.9*, SMARCA2 act -3 and MsrA activ conf -1.
For Cc1cccc(NC(=O)c2c(C)cc(=O)oc2C)n1 the results were ABCB6 inh 2 97, MsrA inhibitor 0, bovine MsrA act 14*, SMARCA2 act -1 and MsrA activ conf 0.
For CC(C)(C)OC(=O)NCCCc1ccc2c(c1)[C@]1(CCC[C@@H](OCc3ccccc3)[C@@H]1NC(=O)CCc1ccccc1)C(=O)N2Cc1ccccc1 the results were SMARCA2 act -1.
